Data: PubChem BioAssay (NCI)
Values joined by “and” are separate entries in the source; they are usually repeats but may differ in a detail not shown here. Equal values may be shown once. This is part of a sample that, as a whole, favours compounds with a hit. Of some 79,000 tested, about 15% had one in any assay. Active and inactive are the calls of the source. Rule as the data show it: active = growth inhibition above about 70%; inactive = the rest.

Assays:
[1] = NCI Yeast Anticancer Drug Screen. Data for the rad50 strain (AID 155);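 also: 0% = growth of vehicle-only cultures of the same strain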; conditions: S. cerevisiae rad50 strain growth inhibition, stronger effect = higher value
Outline: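 Relative growth inhibition (compound vs vehicle) was measured in yeast with a defined repair-gene alteration.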

[2] = NCI Yeast Anticancer Drug Screen. Data for the sgs1 mgt1 strain (AID 161);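 also: 0% = growth of cultures given vehicle only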; conditions: S. cerevisiae sgs1 mgt1 strain, stronger effect = higher value
Outline: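 Percent growth inhibition was derived by comparing compound-exposed mutant yeast with vehicle-exposed cultures. The strain carries alterations in DNA damage repair.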

[3] = NCI Yeast Anticancer Drug Screen. Data for the cln2 rad14 strain (AID 165);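 also: 0% = growth equal to vehicle treated cultures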; conditions: S. cerevisiae cln2 rad14 strain, stronger effect = higher value
Outline: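 Readout is yeast growth inhibition versus vehicle-treated controls, using a strain with cln2 and rad14 alterations exposed to compound.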

[4] = NCI Yeast Anticancer Drug Screen. Data for the bub3 strain (AID 167); conditions: S. cerevisiae bub3 mutant strain, stronger effect = higher value
Outline: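 Screening used yeast with an engineered genetic alteration affecting cell cycle control. Compound-exposed cultures were compared with vehicle cultures, and reduced growth was taken as inhibition.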

[5] = NCI Yeast Anticancer Drug Screen. Data for the mlh1 rad18 strain (AID 175); conditions: S. cerevisiae mlh1 rad18 strain growth inhibition, stronger effect = higher value
Outline: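 Genetically defined yeast (DNA repair-deficient) exposed to compounds; growth inhibition determined relative to vehicle.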

[6] = NCI Yeast Anticancer Drug Screen. Data for the mec2-1 strain (AID 157); conditions: S. cerevisiae mec2-1 strain, stronger effect = higher value
Outline: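 Mutant yeast (mec2-1) grown with compound; growth inhibition relative to vehicle control reported.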

[7] = at 5.0 µM (retest, dose inferred, filed as 0.5)
[8] = at 50.0 µM (retest, dose inferred, filed as 5.0)

Measured: growth inhibition

O=C1C(c2ccccc2)=[N+]([O-])c2ccccc21
active: [1]; at 50.0 µM 87.4% | [2]; [8] 92% | [2]; at 50.0 µM 98.2% | [3]; at 50.0 µM 73.5% | [4]; [8] 80% | [4]; at 50.0 µM 99.2% | [5]; [8] 92% | [5]; at 50.0 µM 76.3%
inactive: [1]; [7] 2% | [1]; [8] 39% | [2]; [7] -2% | [3]; [7] 0% | [3]; [8] 12% | [4]; [7] 29% | [5]; [7] 4%

CC1=CC(O)C2CC1C2(C)C (centres undefined)
inactive: [1]; at 50.0 µM 12.1% and 3.35% and 3.95% | [6]; at 50.0 µM -24.1% and -1.15% and -0.85% | [2]; at 50.0 µM -12.6% and 3.35% and -8.95% | [3]; at 50.0 µM 3.25% and -9% and -2.6% | [4]; at 50.0 µM -6.5% and -10.9% and 2.05% | [5]; at 50.0 µM -8.1% and 0.55% and 8.15%

CCOC(=O)c1csc(/C=C/c2cc(OC)c(OC)c(OC)c2)n1
inactive: [1]; [7] 0% | [1]; [8] 3% | [1]; at 50.0 µM -1.2% | [2]; [7] -2% | [2]; [8] 41% | [2]; at 50.0 µM 46.4% | [3]; [7] -4% | [3]; [8] -3% | [3]; at 50.0 µM -19.5% | [4]; [7] 1% | [4]; [8] 6% | [4]; at 50.0 µM 11.9% | [5]; [7] -2% | [5]; [8] 3% | [5]; at 50.0 µM -8.1%

CCCCCCCCCCCCOC(=O)C[n+]1cccc(C(=O)Nc2ccc(Cl)cc2)c1
inactive: [2]; [7] 60% | [3]; [7] 53%
active: [1]; [7] 76% | [1]; [8] 98% | [1]; at 50.0 µM 98.8% | [2]; [8] 98% | [2]; at 50.0 µM 99% | [3]; [8] 99% | [3]; at 50.0 µM 100% | [4]; [7] 85% | [4]; [8] 99% | [4]; at 50.0 µM 98.8% | [5]; [7] 88% | [5]; [8] 99% | [5]; at 50.0 µM 98.4%

Cc1cc2cc3c(c(C(=O)O)c2o1)C(=O)c1ccc2ccccc2c1C3
inactive: [6]; [7] 24% | [2]; [7] 19% | [3]; [7] 14% | [4]; [7] 14% | [5]; [7] 20%
active: [6]; [8] 99% | [6]; at 50.0 µM 99.5% | [2]; [8] 99% | [2]; at 50.0 µM 99.5% | [3]; [8] 99% | [3]; at 50.0 µM 99.2% | [4]; [8] 99% | [4]; at 50.0 µM 99.6% | [5]; [8] 99% | [5]; at 50.0 µM 99.4%

C/C(Cl)=N\OC(=O)Nc1ccc(C)cc1
active: [1]; [8] 99% | [2]; [8] 91% | [2]; at 50.0 µM 74.5% | [3]; [8] 86% | [4]; [8] 98% | [4]; at 50.0 µM 74% | [5]; [8] 96%
inactive: [1]; [7] 4% | [1]; at 50.0 µM 55.6% | [2]; [7] -26% | [3]; [7] 4% | [3]; at 50.0 µM 53.6% | [4]; [7] 11% | [5]; [7] -3% | [5]; at 50.0 µM 60.4%

CCOc1ccc2c(c1)nc1ccccc1[n+]2CC
inactive: [6]; [7] 7% | [6]; [8] 33% | [6]; at 50.0 µM 48.6% | [2]; [7] 2% | [2]; [8] 27% | [2]; at 50.0 µM 41.4% | [3]; [7] 2% | [3]; [8] 9% | [3]; at 50.0 µM 56.4% | [4]; [7] 6% | [4]; [8] 36% | [4]; at 50.0 µM 24.3% | [5]; [7] -4% | [5]; [8] 20% | [5]; at 50.0 µM 44.2%

O=S=C(c1ccccc1)N(Cc1ccccc1)Cc1ccccc1
active: [1]; [8] 94% | [1]; at 50.0 µM 96% | [2]; [8] 98% | [2]; at 50.0 µM 96.7% | [3]; [8] 90% | [4]; [8] 93% | [4]; at 50.0 µM 96.8% | [5]; [8] 95% | [5]; at 50.0 µM 94.2%
inactive: [1]; [7] -1% | [2]; [7] 0% | [3]; [7] 10% | [3]; at 50.0 µM 69.7% | [4]; [7] 22% | [5]; [7] 1%

CCN(CC)CCOC(=O)CCN1CC2CCC(CC2)C1
inactive: [1]; [7] 14% | [1]; [8] 15% | [1]; at 50.0 µM -35.6% | [2]; [7] 17% | [2]; [8] 4% | [2]; at 50.0 µM -23.9% | [3]; [7] 23% | [3]; [8] 3% | [3]; at 50.0 µM 9.4% | [4]; [7] 0% | [4]; [8] -4% | [4]; at 50.0 µM -32.8% | [5]; [7] 18% | [5]; [8] 10% | [5]; at 50.0 µM -21.4%

CCOC(=O)c1[nH]n(-c2ccccc2)c(=O)c1/C=N/C(=S)Nc1ccccc1OC
inactive: [1]; [7] -7% | [1]; [8] -3% | [1]; at 50.0 µM 0.4% | [2]; [7] -5% | [2]; [8] -3% | [2]; at 50.0 µM -18.1% | [3]; [7] -23% | [3]; [8] -12% | [3]; at 50.0 µM 44.6% | [4]; [7] 0% | [4]; [8] -9% | [4]; at 50.0 µM 10.1% | [5]; [7] -2% | [5]; [8] 1% | [5]; at 50.0 µM -16.2%

O=C(O)C1C2CC3C(OC(=O)C31)C2Br (centres undefined)
inactive: [1]; at 50.0 µM 11.9% and 4.1% and 9.9% | [6]; at 50.0 µM 2.75% and 16.8% and -4.3% | [2]; at 50.0 µM -22.2% and 2.5% and 6.9% | [3]; at 50.0 µM -24.1% and -98.7% and -25.1% | [4]; at 50.0 µM -47.9% and 10.9% and 11.8% | [5]; at 50.0 µM 11.2% and 18.6% and 32%

CN(C)c1c([N+](=O)[O-])cc(N2C(=O)C=CC2=O)cc1[N+](=O)[O-]
active: [1]; [7] 81% | [1]; [8] 91% | [1]; at 50.0 µM 91.8% | [6]; [7] 88% | [6]; [8] 98% | [6]; at 50.0 µM 93.2% | [3]; [8] 99% | [3]; at 50.0 µM 90.8% | [4]; [8] 96% | [4]; at 50.0 µM 92.3% | [5]; [7] 80% | [5]; [8] 96% | [5]; at 50.0 µM 90.7%
inactive: [3]; [7] 50% | [4]; [7] 47%

COc1ccc(Cc2ccc(N)cc2)cc1
inactive: [1]; [7] -149% | [6]; [7] -52% | [6]; [8] 68% | [3]; [7] -61% | [4]; [7] -66% | [5]; [7] -132%
active: [1]; [8] 78% | [1]; at 50.0 µM 92.2% | [6]; at 50.0 µM 86.7% | [3]; [8] 91% | [3]; at 50.0 µM 87.8% | [4]; [8] 76% | [4]; at 50.0 µM 91.1% | [5]; [8] 86% | [5]; at 50.0 µM 96.8%

Cc1cc(C)nc(/C=C/c2ccc(/C=C/c3cc(C)cc(C)n3)cc2)c1
inactive: [1]; [7] -20% | [1]; [8] -4% | [6]; [7] -8% | [6]; [8] 4% | [6]; at 50.0 µM 2.65% | [2]; [7] 7% | [2]; [8] -1% | [2]; at 50.0 µM 11.9% | [3]; [7] -4% | [3]; [8] -11% | [3]; at 50.0 µM -19.6% | [4]; [7] -7% | [4]; [8] -11% | [4]; at 50.0 µM 0.4% | [5]; [7] -11% | [5]; [8] 3% | [5]; at 50.0 µM 5.5%

CCOC(=O)C(=O)Nc1ccc(Cl)cc1Cl
inactive: [1]; [7] -12% | [1]; [8] -1% | [1]; at 50.0 µM -1.5% | [2]; [7] -1% | [2]; [8] -2% | [2]; at 50.0 µM -2.25% | [3]; [7] 14% | [3]; [8] 34% | [3]; at 50.0 µM -1.75% | [4]; [7] 10% | [4]; [8] -10% | [4]; at 50.0 µM 10.6% | [5]; [7] 1% | [5]; [8] 7% | [5]; at 50.0 µM 19.1%

CN(C)C(=O)c1ccc(SC(=S)NCc2ccccc2)cc1
inactive: [1]; [7] 11% | [6]; [7] 0% | [3]; [7] 7% | [4]; [7] -11% | [5]; [7] 24% | [5]; [8] 42%
active: [1]; [8] 99% | [1]; at 50.0 µM 98.5% | [6]; [8] 100% | [6]; at 50.0 µM 97% | [3]; [8] 99% | [3]; at 50.0 µM 96.2% | [4]; [8] 99% | [4]; at 50.0 µM 81% | [5]; at 50.0 µM 98.8%

Cc1cc2c(cc1C)[n+](=O)c(C(=O)C/C(=N/NC(=O)CC#N)C(=O)Nc1ccccc1C(F)(F)F)c(C)n2[O-]
active: [6]; at 50.0 µM 91% | [2]; at 50.0 µM 91.8% | [3]; at 50.0 µM 91.5% | [4]; at 50.0 µM 94% | [5]; at 50.0 µM 90.8%
inactive: [6]; [7] 57% | [6]; [8] 57% | [2]; [7] 58% | [2]; [8] 58% | [3]; [7] 38% | [3]; [8] 38% | [4]; [7] 46% | [4]; [8] 46% | [5]; [7] 54% | [5]; [8] 54%
